Data on 36 molecules can be found in PubChem BioAssay (NCATS).

Experiment [1] can be described thus: qHTS Assay for Identifying Gametocytocidal Compounds (AID 743244; active means well fitted curve in the direction sought with a large enough effect; further: potency means the concentration at half of the fitted maximal effect;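 on max response: on the % scale 0 is the no-effect control and ±100 the full control effect; actives lower the fluorescent signal which means gametocytes are killed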). The settings on record: P. falciparum 3D7 stage III-V gametocytes, alamarBlue, 72 h; max response: stronger effect = lower value. In short, it runs like this: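 Viability read-out was resazurin reduction (alamarBlue, 24 h) measured at Ex 525/Em 598 nm. Beforehand, late-stage (III-V) 3D7 P. falciparum gametocytes at 20,000 cells/well were incubated with compound 72 h at 37C under 5% CO2.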
Background: qHTS replaces the single test concentration by a dilution series.

The nature of experiment [2]: qHTS profiling of the MIPE4 collection as inhibitors of Plasmodium falciparum (3D7) proliferation (AID 743344).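 Further: scaled between DMSO vehicle wells and 0.29 µM artemisinin as full inhibition.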 The settings on record: P. falciparum 3D7 in erythrocytes, SYBR Green DNA fluorescence, 72 h; at 28.5 µM (top of the series) unless noted. In a few lines: (§1)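 Erythrocytes infected with P. falciparum (0.3% parasitemia, 2.5% hematocrit) incubated with compounds 72 h at 37 C, 5% CO2. Lysis with saponin/Triton buffer containing SYBR Green I, overnight at room temperature in the dark; DNA fluorescence (485/535 nm) normalised to 0.29 uM artemisinin and DMSO.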

Experiment [3] in a line: qHTS profiling of the MIPE4 collection as inhibitors of Plasmodium falciparum (DD2) proliferation (AID 743345). The settings on record: P. falciparum Dd2 in erythrocytes, SYBR Green DNA, 72 h; at 28.5 µM (top of the series) unless noted. In a few lines:
as §1

Records with an inconclusive call do not appear. Active and inactive are the calls of the source. Unless noted, how the calls were made is not given here.

As to `CCn1cc(C(=O)O)c(=O)c2cc(F)c(N3CCNCC3)nc21`, in experiment [1], the max response was 0.203% (inactive). In experiment [2], this molecule showed a parasite growth, % of DMSO control of 35.6%. Also, the parasite growth remaining, % of DMSO control (lower = more inhibition) in experiment [3] is 56.4%.

Turning to `O[C@@H](CNC[C@H](O)[C@H]1CCc2cc(F)ccc2O1)[C@@H]1CCc2cc(F)ccc2O1`, the Potency in experiment [1] was 11.2 µM (active). In experiment [2], this molecule had a parasite growth, % of DMSO control of 6.58%. In experiment [3], the parasite growth remaining, % of DMSO control (lower = more inhibition) stood at 8.23%.

Consider `NS(=O)(=O)c1cc2c(cc1Cl)NC(C(Cl)Cl)NS2(=O)=O` (stereo not drawn), for which the max response in experiment [1] was 6.12% (inactive). This molecule also registered a parasite growth, % of DMSO control in experiment [2] of 84.2%. For the same molecule, the parasite growth remaining, % of DMSO control (lower = more inhibition) in experiment [3] came out at 86.3%.

For the molecule `Cc1cccc(N(C)C(=S)Oc2ccc3ccccc3c2)c1`, in experiment [1], the max response is 6.54% (inactive). Also, in experiment [2], the parasite growth, % of DMSO control turned out to be 51.5%. Besides, the parasite growth remaining, % of DMSO control (lower = more inhibition) in experiment [3] worked out at 84.1%.

Regarding `CCCN[C@H]1CCc2nc(N)sc2C1`, the max response in experiment [1] was -5.22% (inactive). In experiment [2], this molecule registered a parasite growth, % of DMSO control of 5.95%. Also, in experiment [3], the parasite growth remaining, % of DMSO control (lower = more inhibition) is 92.8%.

Turning to `Cn1c(=O)c2c(ncn2CC(O)CO)n(C)c1=O` (stereo not drawn), the max response in experiment [1] was -1.9% (inactive). The same molecule came in with a parasite growth, % of DMSO control in experiment [2] of 85.8%. The parasite growth remaining, % of DMSO control (lower = more inhibition) in experiment [3] amounted to 88.3%.

As to `O=c1cc(O)c(Cl)c[nH]1`, the max response in experiment [1] is 10.3% (inactive). Moreover, in experiment [2], the parasite growth, % of DMSO control was 29%. Further, the parasite growth remaining, % of DMSO control (lower = more inhibition) in experiment [3] was 122%.

Consider `C[C@@H]1CN(c2c(F)c(N)c3c(=O)c(C(=O)O)cn(C4CC4)c3c2F)C[C@H](C)N1`, for which the max response in experiment [1] was 13.9% (inactive). The molecule further had a parasite growth, % of DMSO control in experiment [2] of 55.7% [at 9.64 µM]. Moreover, in experiment [3], the parasite growth remaining, % of DMSO control (lower = more inhibition) was 83% [at 9.64 µM].

For `CCN[C@H]1C[C@H](C)S(=O)(=O)c2sc(S(N)(=O)=O)cc21`, the max response in experiment [1] was 4.01% (inactive). This molecule returned a parasite growth, % of DMSO control in experiment [2] of 93.1%. Besides, the parasite growth remaining, % of DMSO control (lower = more inhibition) in experiment [3] was determined as 19.2%.

Take `C[C@@H]1C[C@H]2[C@@H]3CCC4=CC(=O)C=C[C@]4(C)[C@@]3(Cl)[C@@H](O)C[C@]2(C)[C@@]1(OC(=O)c1ccco1)C(=O)CCl`: the max response in experiment [1] is 3.64% (inactive). In experiment [2], this molecule yielded a parasite growth, % of DMSO control of 5.2%. The parasite growth remaining, % of DMSO control (lower = more inhibition) in experiment [3] was found to be 7.88%.

With `CCOC(=O)[C@H](CCc1ccccc1)N[C@H]1CS[C@H](c2cccs2)CN(CC(=O)O)C1=O`, the max response in experiment [1] is 3.7% (inactive). Further, in experiment [2], the parasite growth, % of DMSO control was 5.73%. Further, the parasite growth remaining, % of DMSO control (lower = more inhibition) in experiment [3] worked out at 58.9%.

For `COc1nc(N)nc2c1ncn2[C@@H]1O[C@H](CO)[C@@H](O)[C@@H]1O`, the max response in experiment [1] is 4.43% (inactive). In experiment [2], this molecule displayed a parasite growth, % of DMSO control of 77.9%. Also, the parasite growth remaining, % of DMSO control (lower = more inhibition) in experiment [3] was 85.4%.

For the molecule `COC(=O)Nc1nc2ccc(C(=O)c3ccccc3)cc2[nH]1`, the max response in experiment [1] was -6.13% (inactive). The parasite growth, % of DMSO control in experiment [2] came out at 61.1%. For the same molecule, the parasite growth remaining, % of DMSO control (lower = more inhibition) in experiment [3] was determined as 97.7%.

On to `Oc1c(Cl)cc(Cl)c2cccnc12`, for which the Potency in experiment [1] is 7.08 µM (active). In experiment [2], this molecule returned a parasite growth, % of DMSO control of 123%. Besides, the parasite growth remaining, % of DMSO control (lower = more inhibition) in experiment [3] came out at 94.2%.

With `Cc1oc(=O)oc1CN1CCN(c2cc3c(cc2F)c(=O)c(C(=O)O)c2n3C(C)S2)CC1` (stereo not drawn), the max response in experiment [1] is 2.62% (inactive). This molecule also came in with a parasite growth, % of DMSO control in experiment [2] of 24.1%. For the same molecule, the parasite growth remaining, % of DMSO control (lower = more inhibition) in experiment [3] is 12.9%.

For the molecule `COc1cc(NS(=O)(=O)c2ccc(N)cc2)nc(OC)n1`, the max response in experiment [1] is 22.6% (inactive). This molecule also had a parasite growth, % of DMSO control in experiment [2] of 39.3%. In addition, the parasite growth remaining, % of DMSO control (lower = more inhibition) in experiment [3] stood at 96.8%.

With `C#CCN[C@@H]1CCc2ccccc21`, the max response in experiment [1] is -0.979% (inactive). The parasite growth, % of DMSO control in experiment [2] came out at 95.8%. Besides, the parasite growth remaining, % of DMSO control (lower = more inhibition) in experiment [3] was 129%.

Turning to `Cc1onc(-c2ccccc2Cl)c1C(=O)N[C@@H]1C(=O)N2[C@@H]1SC(C)(C)[C@@H]2C(=O)O`, the max response in experiment [1] is -11.3% (inactive). In experiment [2], this molecule displayed a parasite growth, % of DMSO control of 86.7%. Also, in experiment [3], the parasite growth remaining, % of DMSO control (lower = more inhibition) was 94.6%.

With `COc1ccc2c(c1)c(CC(=O)OCC(=O)O)c(C)n2C(=O)c1ccc(Cl)cc1`, the max response in experiment [1] was -13.1% (inactive). This molecule also yielded a parasite growth, % of DMSO control in experiment [2] of 78.3%. Besides, the parasite growth remaining, % of DMSO control (lower = more inhibition) in experiment [3] is 104%.

Consider `CN(C)CCc1c[nH]c2ccc(C[C@H]3COC(=O)N3)cc12`, for which the max response in experiment [1] was -7.68% (inactive). Further, the parasite growth, % of DMSO control in experiment [2] turned out to be 107%. Further, in experiment [3], the parasite growth remaining, % of DMSO control (lower = more inhibition) came out at 92.5%.

Take `CO[C@@]12[C@H](COC(N)=O)C3=C(C(=O)C(C)=C(N)C3=O)N1C[C@@H]1N[C@@H]12`: the max response in experiment [1] is -9.88% (inactive). Moreover, in experiment [2], the parasite growth, % of DMSO control was 6.13%. Besides, in experiment [3], the parasite growth remaining, % of DMSO control (lower = more inhibition) is 7.06%.

Consider `O=C(O)c1ccc(-n2nc(-c3ccccc3O)nc2-c2ccccc2O)cc1`, for which, in experiment [1], the max response was -16.4% (inactive). The molecule also displayed a parasite growth, % of DMSO control in experiment [2] of 50.5%. In addition, the parasite growth remaining, % of DMSO control (lower = more inhibition) in experiment [3] is 107%.

Turning to `CCCc1nc(C)c2c(=O)[nH]c(-c3cc(S(=O)(=O)N4CCN(CC)CC4)ccc3OCC)nn12`, the max response in experiment [1] is 1.11% (inactive). The molecule also yielded a parasite growth, % of DMSO control in experiment [2] of 6.01%. In addition, the parasite growth remaining, % of DMSO control (lower = more inhibition) in experiment [3] is 12.3%.

For the molecule `CNC1CCCN(c2c(F)cc3c(=O)c(C(=O)O)cn(C4CC4)c3c2OC)C1` (stereo not drawn), the max response in experiment [1] is -8.7% (inactive). Moreover, in experiment [2], the parasite growth, % of DMSO control is 20.4%. For the same molecule, in experiment [3], the parasite growth remaining, % of DMSO control (lower = more inhibition) stood at 11.8%.

Regarding `CNS(=O)(=O)CCc1ccc2[nH]cc(C3CCN(C)CC3)c2c1`, the max response in experiment [1] is 4.41% (inactive). Moreover, in experiment [2], the parasite growth, % of DMSO control is 97.5%. Further, in experiment [3], the parasite growth remaining, % of DMSO control (lower = more inhibition) worked out at 87.2%.

Regarding `COC(=O)Nc1nc2ccc(S(=O)c3ccccc3)cc2[nH]1` (stereo not drawn), the max response in experiment [1] is 20.6% (inactive). The parasite growth, % of DMSO control in experiment [2] was determined as 67%. In addition, the parasite growth remaining, % of DMSO control (lower = more inhibition) in experiment [3] was 82.8%.

Consider `Nc1ccc(S(=O)(=O)Nc2ccccn2)cc1`, for which, in experiment [1], the max response was 3.9% (inactive). Further, in experiment [2], the parasite growth, % of DMSO control was determined as 89.8%. Further, the parasite growth remaining, % of DMSO control (lower = more inhibition) in experiment [3] is 89.4%.

As for `O=P(O)(O)C(O)(Cc1cccnc1)P(=O)(O)O`, the max response in experiment [1] was 8.36% (inactive). The molecule also came in with a parasite growth, % of DMSO control in experiment [2] of 71.4%. In experiment [3], the parasite growth remaining, % of DMSO control (lower = more inhibition) is 99.5%.

Turning to `CCOC(=O)c1ccc(C#Cc2ccc3c(c2)C(C)(C)CCS3)nc1`, the max response in experiment [1] was 32% (inactive). The molecule also came in with a parasite growth, % of DMSO control in experiment [2] of 36.2%. The parasite growth remaining, % of DMSO control (lower = more inhibition) in experiment [3] is 83.8%.

As for `CCOCC(O)COc1ccc(NC(=O)CC[S+](C)C)cc1` (stereo not drawn), the max response in experiment [1] was 2.79% (inactive). This molecule also registered a parasite growth, % of DMSO control in experiment [2] of 84%. Also, in experiment [3], the parasite growth remaining, % of DMSO control (lower = more inhibition) amounted to 103%.

Take `CCC(=O)O[C@]1(C(=O)SCF)[C@H](C)C[C@H]2[C@@H]3C[C@H](F)C4=CC(=O)C=C[C@]4(C)[C@@]3(F)[C@@H](O)C[C@@]21C`: in experiment [1], the max response was -5% (inactive). The parasite growth, % of DMSO control in experiment [2] came to 47.5%. The parasite growth remaining, % of DMSO control (lower = more inhibition) in experiment [3] turned out to be 86.3%.

`CCCCCCNC(=O)n1cc(F)c(=O)[nH]c1=O`: the max response in experiment [1] was -3.88% (inactive). Besides, the parasite growth, % of DMSO control in experiment [2] came out at 59%. The parasite growth remaining, % of DMSO control (lower = more inhibition) in experiment [3] is 32%.

As to `CC[C@H](NC(C)C)[C@H](O)c1ccc(O)c2[nH]c(=O)ccc12`, the max response in experiment [1] was 0.956% (inactive). The molecule also had a parasite growth, % of DMSO control in experiment [2] of 96.3%. In experiment [3], the parasite growth remaining, % of DMSO control (lower = more inhibition) was 107%.

On to `CCCc1cc(C(N)=S)ccn1`, for which the max response in experiment [1] was 4.17% (inactive). The parasite growth, % of DMSO control in experiment [2] turned out to be 6.05%. The parasite growth remaining, % of DMSO control (lower = more inhibition) in experiment [3] was determined as 65.8%.

For `Cn1nnc2c(C(N)=O)ncn2c1=O`, the max response in experiment [1] was -7.58% (inactive). In experiment [2], this molecule returned a parasite growth, % of DMSO control of 97.2%. Further, in experiment [3], the parasite growth remaining, % of DMSO control (lower = more inhibition) came to 86.5%.

`COc1ccc(-c2ccc3cc(C(=O)O)ccc3c2)cc1C12CC3CC(CC(C3)C1)C2`: in experiment [1], the max response is 23.8% (inactive). For the same molecule, in experiment [2], the parasite growth, % of DMSO control was 66.2%. Moreover, in experiment [3], the parasite growth remaining, % of DMSO control (lower = more inhibition) was determined as 98.8%.
